# In PubChem BioAssay (NCATS):
# Unmarked numbers belong to inactive results. Records with an inconclusive call do not appear. Where a call stands in place of a potency, no number is given. Calls of active or inactive are those of the source. Calls come from the whole dose curve; as a rule, active = well fitted curve in the direction sought with a large enough effect; inconclusive = small, poorly fitted or top-dose-only effect, or another doubt; inactive = no such curve, though single readings can be large; an effect the other way counts as inactive or inconclusive.
# Key:
# [1] = Quantitative High-Throughput drug screen in 47 multiple myeloma cell lines against the NCATS MIPE library collection: KMS11_JCRBsus cell viability assay (AID 1919873); note: nearly all actives have a fitted effect of over 50% in size; note: potency is the fitted concentration of half-maximal effect
# Procedure, shortened: (§1)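 Readout: median RLU from CellTiter-Glo after 5 min at room temperature. Preceding step was 48 h drug treatment of 500 cells/well at 37 °C, 5% CO2, with DMSO-only and media-only control wells.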
# [2] = Quantitative High-Throughput drug screen in 47 multiple myeloma cell lines against the NCATS MIPE library collection: KMS28BM_JCRB cell viability assay (AID 1919874); note: nearly all actives have a fitted effect of over 35% in size; note: potency is the fitted concentration of half-maximal effect
# Procedure, shortened: as §1
# [3] = target: Cytochrome P450 2D6 (Homo sapiens) (UniProt P10635); test: qHTS for inhibitors of CYP2D6 against the NCATS DSHEA and TCM libraries (AID 1919972)
# Sequence of Cytochrome P450 2D6 (Homo sapiens) (P10635 whole entry, looked up): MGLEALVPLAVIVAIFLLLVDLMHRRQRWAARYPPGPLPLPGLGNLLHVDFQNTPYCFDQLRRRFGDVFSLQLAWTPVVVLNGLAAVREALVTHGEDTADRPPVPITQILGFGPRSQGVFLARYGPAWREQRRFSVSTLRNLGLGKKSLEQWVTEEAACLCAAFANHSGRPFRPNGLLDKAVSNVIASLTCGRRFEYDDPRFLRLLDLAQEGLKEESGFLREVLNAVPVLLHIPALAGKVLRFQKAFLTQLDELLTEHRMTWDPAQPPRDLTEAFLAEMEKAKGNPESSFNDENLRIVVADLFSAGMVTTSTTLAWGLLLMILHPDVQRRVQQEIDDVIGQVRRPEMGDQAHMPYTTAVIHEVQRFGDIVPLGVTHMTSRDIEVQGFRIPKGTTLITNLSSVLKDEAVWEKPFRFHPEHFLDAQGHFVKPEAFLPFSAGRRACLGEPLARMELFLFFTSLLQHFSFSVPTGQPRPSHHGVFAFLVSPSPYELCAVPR
# Procedure, shortened: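 qHTS, concentration–response format with most substances from 19.5 nM. CYP2D6 + pro-luciferin substrate, 15 min with compound, then 1x NADPH regen, 30–45 min RT dark. Glo detection 30 min, luminescence. Quinidine control.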
# [4] = KB-3-1 P-gp reporter qHTS against the NCATS DSHEA and TCM libraries (AID 1919975)
# Procedure, shortened: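 72 h exposure of KB-3-1 cells (DMEM, 10% FBS) to DSHEA/TCM samples, concentration-response; cell viability measured as CellTiter-Glo luminescence after 30 min at room temperature.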
# [5] = target: Cytochrome P450 1A2 (Homo sapiens) (UniProt P05177); test: qHTS for inhibitors of CYPIA2 against the NCATS DSHEA and TCM libraries (AID 1919976); note: potency is the fitted concentration of half-maximal effect
# Sequence of Cytochrome P450 1A2 (Homo sapiens) (P05177 whole entry, looked up): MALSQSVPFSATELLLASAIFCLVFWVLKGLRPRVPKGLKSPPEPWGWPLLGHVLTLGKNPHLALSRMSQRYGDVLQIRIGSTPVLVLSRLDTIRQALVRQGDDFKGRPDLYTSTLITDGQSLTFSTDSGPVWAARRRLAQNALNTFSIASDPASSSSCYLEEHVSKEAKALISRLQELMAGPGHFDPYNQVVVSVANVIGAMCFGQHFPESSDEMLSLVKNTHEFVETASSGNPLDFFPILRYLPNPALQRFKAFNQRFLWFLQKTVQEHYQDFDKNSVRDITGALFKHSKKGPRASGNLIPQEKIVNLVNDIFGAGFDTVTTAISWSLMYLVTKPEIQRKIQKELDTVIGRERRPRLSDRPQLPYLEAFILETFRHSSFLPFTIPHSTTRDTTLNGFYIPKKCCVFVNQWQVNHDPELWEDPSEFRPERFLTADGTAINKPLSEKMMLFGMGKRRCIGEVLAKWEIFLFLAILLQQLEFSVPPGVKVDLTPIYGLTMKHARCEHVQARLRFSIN
# Procedure, shortened: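 Furafylline served as the plate control. Compounds met CYP1A2 and pro-luciferin substrate 15 min before NADPH regeneration solution (1x) was added; after 30-45 min at RT, P450-Glo reagent was added for 30 min and luminescence was measured.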
# [6] = qHTS Counterscreen for compound interference against the NCATS DSHEA and TCM libraries (AID 1919978); conditions: firefly luciferase detection reagent interference, luminescence;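 note: compounds preincubated with 1 µM D-luciferin or buffer before detection reagent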
# Description: PI: Anton Simeonov Ph.D. Assay Development and Screening Technology Laboratory (ADST) National Center for Advancing Translational Sciences (NCATS), Rockville, MD National Institute of Health (NIH), Bethesda, Maryland Dietary Supplements and Natural Products have minor oversight of their safety and efficacy. We assembled a collection of Dietary Supplements and Natural Products (DSNP) as well as Traditional Chinese Medicinal (TCM) Plant extracts, which were screened against an in vitro panel of assays, including a liver cytochrome p450 enzyme panel, CAR/PXR signaling pathways, and P-gp transporter assays, to assess their activity. This pipeline facilitated the interrogation of Natural Product-Drug Interaction (NaPDI) through prominent metabolizing pathways. In addition, we compared the activity profiles of the DSNP/TCM substances with those of an approved drug collection. Many of the approved drugs have well-annotated mechanisms of action (MOA) while the MOAs for most of the DSNP and TCM samples remain unknown. Based on the premise that compounds with similar activity profiles tend to share similar targets or MOA, we clustered the library activity profiles to identify overlap with the NCATS Pharmaceutical Collection to predict the MOAs of the DSNP/TCM substances. Overall, we highlight four significant bioactivity profiles (measured by p-values) as examples of this prediction. To assess broad cytotoxicity, we employed screening against a HepG2 cell line. In addition, transporter-mediated drug interactions are utilized in the characterization of DDIs using a P-glycoprotein (P-gp) assays. To profile potential P-gp activity, a differential cell viability was measured against two cell lines: a parental KB-3-1 human cervical adenocarcinoma cell line and the drug-resistant subline KB-8-5-11 that overexpresses P-gp. […] To this end, we profiled both collections for potential CAR and/or PXR activity, employing a previously published 1536-well qHTS assay. […] Reference: [1] Lee TD, et al. A High-Throughput Screen of a Library of Therapeutics Identifies Cytotoxic Substrates of P-glycoprotein. Mol Pharmacol. Nov 2019;96(5):629-640. doi:10.1124/mol.119.115964
# PROTOCOL TABLE (as described by Inglese J, Shamu CE and Guy RK. 2007) SEQUENCE No. (e.g., 1, 2, 3, etc.); […] (e.g., Cells, Incubation, Reagent, etc.); VALUE; DESCRIPTION. 1; Reagent; 4 uL; D-luciferin or buffer only, white solid-bottom Greiner plate. 2; Compounds and control; 16 nL; Kalypsis pintool (Wako USA). 3; Incubation; 15 min; room temperature. 4; Reagent; 4 uL; luciferin detection reagent. 5; Centrifuge; 1000 RPM; 15 sec. 6; Incubation; 30 min; room temperature. 7; Read; Luminescence; ViewLux plate reader. NOTES (numbers refer to Sequence numbers above) 1. […] Plates were then read for luminescence intensity on a ViewLux detector. […]
# [7] = Dual reporter qHTS for agonist of Pregnane X Receptor (hPXR) against the NCATS DSHEA and TCM libraries: Fluorescence readout (AID 1920058)
# Procedure, shortened: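 In this qHTS counter-read, reporter-bearing HepG2 cells in charcoal-stripped serum received substances for approximately 24 h before viability was assessed fluorometrically with CellTiter-Fluor.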
# [8] = target: Cytochrome P450 2C9 (Homo sapiens) (UniProt P11712); test: qHTS for inhibitors of CYP2C9 against the NCATS DSHEA and TCM libraries (AID 1919973); note: potency is the fitted concentration of half-maximal effect
# Sequence of Cytochrome P450 2C9 (Homo sapiens) (P11712 whole entry, looked up, canonical isoform): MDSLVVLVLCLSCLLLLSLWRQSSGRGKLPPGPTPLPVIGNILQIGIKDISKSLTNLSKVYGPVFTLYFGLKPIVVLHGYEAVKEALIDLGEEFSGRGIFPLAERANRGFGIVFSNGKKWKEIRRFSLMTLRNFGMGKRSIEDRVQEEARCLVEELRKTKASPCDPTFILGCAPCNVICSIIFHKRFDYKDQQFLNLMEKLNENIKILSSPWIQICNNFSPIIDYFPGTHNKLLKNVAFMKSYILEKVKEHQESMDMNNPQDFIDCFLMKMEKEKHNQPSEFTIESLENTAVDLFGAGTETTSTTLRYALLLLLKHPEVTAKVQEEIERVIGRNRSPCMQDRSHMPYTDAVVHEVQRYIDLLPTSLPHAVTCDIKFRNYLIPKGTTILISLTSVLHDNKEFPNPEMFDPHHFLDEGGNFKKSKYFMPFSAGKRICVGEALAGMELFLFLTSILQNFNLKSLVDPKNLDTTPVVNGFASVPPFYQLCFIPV
# Procedure, shortened: (§2)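 Isoform-specific enzyme and substrate levels; enzyme-free wells as background. Reaction: 1x NADPH regenerating system, 30-45 min, room temperature, shielded from light; luminescent detection reagent added, 30 min.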
# [9] = target: Cytochrome P450 2C19 (Homo sapiens) (UniProt P33261); test: qHTS for inhibitors of CYP2C19 against the NCATS DSHEA and TCM libraries (AID 1919974);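 note: luminescence from luciferin released by CYP2C19 oxidation of a pro-luciferin substrate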
# Sequence of Cytochrome P450 2C19 (Homo sapiens) (P33261 whole entry, looked up): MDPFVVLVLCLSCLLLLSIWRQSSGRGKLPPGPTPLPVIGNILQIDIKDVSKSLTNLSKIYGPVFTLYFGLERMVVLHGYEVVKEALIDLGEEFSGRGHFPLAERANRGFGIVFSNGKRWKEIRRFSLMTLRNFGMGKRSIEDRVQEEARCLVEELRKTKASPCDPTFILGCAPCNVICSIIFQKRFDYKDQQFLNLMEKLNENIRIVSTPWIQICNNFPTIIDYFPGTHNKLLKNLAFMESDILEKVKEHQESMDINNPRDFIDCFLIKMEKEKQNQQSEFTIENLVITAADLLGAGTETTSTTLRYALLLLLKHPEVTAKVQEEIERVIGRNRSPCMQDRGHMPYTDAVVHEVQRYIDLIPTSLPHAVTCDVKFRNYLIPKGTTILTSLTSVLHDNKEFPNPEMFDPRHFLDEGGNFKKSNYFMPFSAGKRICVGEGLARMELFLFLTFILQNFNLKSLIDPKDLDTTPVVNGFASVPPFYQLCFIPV
# Procedure, shortened: as §2
# [10] = target: Cytochrome P450 3A4 (Homo sapiens) (UniProt P08684); test: qHTS for inhibitors of CYP3A4 against the NCATS DSHEA and TCM libraries (AID 1919971); note: potency is the fitted concentration of half-maximal effect
# Sequence of Cytochrome P450 3A4 (Homo sapiens) (P08684 whole entry, looked up): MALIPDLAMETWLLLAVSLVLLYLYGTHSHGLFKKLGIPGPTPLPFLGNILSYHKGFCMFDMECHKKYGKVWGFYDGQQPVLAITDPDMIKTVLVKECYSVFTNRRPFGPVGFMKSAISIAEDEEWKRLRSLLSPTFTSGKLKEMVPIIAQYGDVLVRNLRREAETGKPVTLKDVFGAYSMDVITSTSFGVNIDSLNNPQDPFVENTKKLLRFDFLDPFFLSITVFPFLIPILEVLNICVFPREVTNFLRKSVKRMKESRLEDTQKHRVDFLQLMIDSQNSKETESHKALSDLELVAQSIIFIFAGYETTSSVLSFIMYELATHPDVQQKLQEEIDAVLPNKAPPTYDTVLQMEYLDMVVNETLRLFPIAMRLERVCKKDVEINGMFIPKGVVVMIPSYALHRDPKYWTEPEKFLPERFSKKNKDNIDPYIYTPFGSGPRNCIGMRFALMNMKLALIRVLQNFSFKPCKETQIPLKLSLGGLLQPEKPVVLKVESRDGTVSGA
# Procedure, shortened: as §2
smiles,measurement,setting,value
O=C1c2cccc(O)c2C(=O)c2c(O)cc(CO)cc21,Potency,[1],inactive
same,Potency,[2],inactive
C=C1C[C@@]2(O)O[C@@]3(C[C@H]2C(C)C)[C@H](C)CC[C@H]13,Potency,[1],inactive
same,Potency,[2],inactive
Cc1cnc(NC(=O)Nc2cc(Br)c(C)cc2OC[C@@H]2CNCCO2)cn1,Potency,[1],5.26 µM (active)
same,Potency,[2],14.8 µM (active)
CCn1c(=O)c2c(nc(C=Cc3ccc(OC)c(OC)c3)n2C)n(CC)c1=O,Potency,[1],inactive
same,Potency,[2],inactive
C=Cc1c(C)c2cc3nc(cc4[nH]c(cc5nc(cc1[nH]2)C(C)=C5CCC(=O)O)c(CCC(=O)OC)c4C)[C@@]1(C)C3=CC=C(C(=O)OC)[C@H]1C(=O)OC,Potency,[1],9.35 µM (active)
same,Potency,[2],0.418 µM (active)
N#CC(=C(O)c1ccc(Cl)cc1Cl)c1nc2cc(Cl)ccc2c(=O)[nH]1,Potency,[1],inactive
same,Potency,[2],inactive
c1coc(CNc2ncnc3nc[nH]c23)c1,Potency,[1],inactive
same,Potency,[2],inactive
CC1=C(C(=O)Nc2cc3cn[nH]c3cc2F)C(c2ccc(Cl)cc2F)N=C(c2ccnc(Cl)c2)N1 (stereo not drawn),Potency,[1],14.8 µM (active)
same,Potency,[2],23.5 µM (active)
COc1cc(C(=O)NC2CCN(C)CC2)ccc1Nc1ncc2c(n1)N(C1CCCC1)CCC(=O)N2C(C)C,Potency,[1],20.9 µM (active)
same,Potency,[2],14.8 µM (active)
COc1cc(C)c(C=CC(C)=CC=CC(C)=CC(=O)O)c(C)c1C,Potency,[1],inactive
same,Potency,[2],inactive
COc1ccc(S(=O)(=O)Nc2cc(-c3c(O)ccc4ccccc34)c(O)c3ccccc23)cc1,Potency,[1],3.32 µM (active)
same,Potency,[2],3.72 µM (active)
Cc1ccccc1C(=O)Nc1ccc(C(=O)N2CCCC(O)c3cc(Cl)ccc32)c(C)c1 (stereo not drawn),Potency,[1],inactive
same,Potency,[2],inactive
COC(=O)C=CC(=O)OC,Potency,[1],inactive
same,Potency,[2],inactive
COc1ccc(C(C)=O)c(O)c1,Potency,[1],inactive
same,outcome,[3],inactive
same,outcome,[4],inactive
same,Potency,[5],15.8 µM (active)
same,max response,[6],3.21%
same,outcome,[7],inactive
Cc1noc(-c2ccc(CSCCC(=O)O)cc2)c1NC(=O)OC(C)c1ccccc1Cl (stereo not drawn),Potency,[1],inactive
same,Potency,[2],inactive
CC(C)C[C@H](NC(=O)[C@@H](NC(=O)c1cccc(-c2ccccc2)n1)[C@@H](C)O)B(O)O,Potency,[1],0.0132 µM (active)
same,Potency,[2],0.0148 µM (active)
CC(=O)OCC(=O)[C@@]12N=C(C)O[C@H]1C[C@H]1[C@@H]3CCC4=CC(=O)C=C[C@]4(C)[C@@H]3[C@@H](O)C[C@@]12C,Potency,[1],0.935 µM (active)
same,Potency,[2],inactive
C[C@]12CC[C@@H]3c4ccc(O)cc4CC[C@H]3[C@H]1CC[C@H]2O,Potency,[1],14.8 µM (active)
same,Potency,[2],23.5 µM (active)
COc1cc(C=CC(=O)CC(=O)C=Cc2ccc(O)c(OC)c2)ccc1O,Potency,[1],8.55 µM (active)
same,Potency,[2],10.8 µM (active)
C[C@@H](NCc1cc2ccccc2[nH]1)c1cccc2ccccc12,Potency,[1],inactive
same,Potency,[2],inactive
CCCCCCCN(CC)CCCC(O)c1ccc(NS(C)(=O)=O)cc1 (stereo not drawn),Potency,[2],inactive
NC(=O)c1cccc(-c2cccc(OC(=O)NC3CCCCC3)c2)c1,Potency,[1],inactive
same,Potency,[2],inactive
C=C(C)[C@@H]1CC[C@]2(C(=O)O)CC[C@]3(C)[C@H](CC[C@@H]4[C@@]5(C)CC[C@H](O)C(C)(C)[C@@H]5CC[C@]43C)[C@@H]12,Potency,[1],inactive
same,Potency,[2],inactive
same,outcome,[3],inactive
same,Potency,[8],inactive
same,outcome,[9],inactive
same,Potency,[5],inactive
same,max response,[6],1.9%
same,outcome,[7],inactive
Cn1cc(C2=C(c3c4n(c5ccccc35)CCC(CN)C4)C(=O)NC2=O)c2ccccc21 (stereo not drawn),Potency,[1],7.43 µM (active)
same,Potency,[2],10.5 µM (active)
Nc1ncn([C@@H]2O[C@H](CO)[C@@H](O)[C@@H]2O)c(=O)n1,Potency,[1],14.8 µM (active)
same,Potency,[2],16.6 µM (active)
O=C1c2c(O)cccc2[C@@H]([C@@H]2O[C@H](CO)[C@@H](O)[C@H](O)[C@H]2O)c2cc(CO)cc(O)c21,Potency,[1],inactive
same,Potency,[2],inactive
same,Potency,[10],25.1 µM (active)
same,Potency,[8],11.2 µM (active)
same,outcome,[9],inactive
same,outcome,[4],inactive
same,max response,[6],-13.5%
same,outcome,[7],inactive
O=C(C=CC#Cc1cccc(NS(=O)(=O)c2ccccc2)c1)NO,Potency,[1],0.662 µM (active)
same,Potency,[2],0.833 µM (active)
CON=C(C(=O)N[C@@H]1C(=O)N2C(C(=O)O)=C(CSC(=O)c3ccco3)CS[C@H]12)c1csc(N)n1,Potency,[1],inactive
same,Potency,[2],inactive
Cn1cnc2c(F)c(Nc3ccc(Br)cc3F)c(C(=O)NOCCO)cc21,Potency,[1],inactive
same,Potency,[2],inactive
CCC[C@H]1C[C@H](C(=O)N[C@@H]([C@@H]2O[C@@H](SC)[C@@H](O)[C@@H](O)[C@@H]2O)[C@H](C)Cl)N(C)C1,Potency,[1],inactive
same,Potency,[2],inactive
Oc1ccc(-c2ccc(-c3cc(Nc4cccc(CNC5CC5)c4)n[nH]3)cc2)c(O)c1,Potency,[1],1.32 µM (active)
same,Potency,[2],1.32 µM (active)
C[C@@]12C[C@@]3(O)O[C@@H](O1)[C@]1(COC(=O)c4ccccc4)[C@@H]3C[C@@]12O[C@@H]1O[C@H](CO)[C@@H](O)[C@H](O)[C@@H]1O,Potency,[10],inactive
same,outcome,[9],inactive
same,outcome,[4],inactive
same,Potency,[5],inactive
same,max response,[6],0.508%
same,outcome,[7],inactive
